High-throughput results: PubChem BioAssay, The Scripps Research Institute Molecular Screening Center
sPLA2-III inh: Inhibits HGIII-sPLA2 liposome hydrolysis, primary screen; Q9NZ20; QFRET BODIPY PC-A2 liposome hydrolysis, fluorescence; inhibition, % at 12.2 µM; hit rate 0.56% among 370,000;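 active = inhibition above mean plus 3 SD of compounds lying within the high and low control bounds, cut at about 19% in these data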;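 note: 0% = median of test compound wells and 100% = no enzyme DMSO wells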
Target sequence (Q9NZ20 whole entry, looked up): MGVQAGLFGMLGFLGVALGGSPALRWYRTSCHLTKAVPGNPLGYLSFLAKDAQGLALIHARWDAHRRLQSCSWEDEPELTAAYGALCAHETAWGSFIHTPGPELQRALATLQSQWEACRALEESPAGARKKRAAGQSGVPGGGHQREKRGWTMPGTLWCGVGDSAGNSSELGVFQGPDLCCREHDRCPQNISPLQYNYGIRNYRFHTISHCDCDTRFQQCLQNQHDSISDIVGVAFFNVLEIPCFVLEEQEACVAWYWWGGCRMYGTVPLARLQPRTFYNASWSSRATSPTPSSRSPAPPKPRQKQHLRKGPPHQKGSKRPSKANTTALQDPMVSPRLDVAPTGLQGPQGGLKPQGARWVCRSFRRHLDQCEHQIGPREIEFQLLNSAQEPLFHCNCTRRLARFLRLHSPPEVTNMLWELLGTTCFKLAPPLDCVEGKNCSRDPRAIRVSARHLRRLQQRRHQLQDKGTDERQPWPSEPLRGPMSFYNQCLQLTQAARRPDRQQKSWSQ
bovine MsrA act: bovine methionine sulfoxide reductase A activation; activation, % at 10.6 µM; hit rate 0.3% among 360,000; purified bovine MsrA, absorbance read-out; in the data active = activation above about 7.5%;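 note: 0% = vehicle and 100% = reference activator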
rCAG RNA binder: binds r(CAG) RNA repeats. AID 651821. inhibition, % at 3 µM. hit rate 1.3% among 370,000. r(CAG) RNA repeat, TO-PRO-1 dye displacement fluorescence;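 active = inhibition above the plate cutoff, the mean of all test compounds on that plate plus 3 SD, cut at about 35% in these data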;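 note: 0% = DMSO alone and 100% = 100 µM mitoxantrone as full dye displacement; higher means more dye released from RNA so lower well fluorescence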
MsrA inhibitor: bovine MsrA inhibition | hit rate 0.75% among 360,000 | AID 651718 | inhibition, % at 15.5 µM | purified bovine MsrA, absorbance read-out; in the data active = inhibition above about 4.5%;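 note: 0% = vehicle wells with enzyme and 100% = reference inhibitor wells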
rCAG binder conf: r(CAG) RNA repeat binding, confirmation. shares compounds with rCAG RNA binder. TO-PRO-1 dye displacement fluorescence. inhibition, % at 3 µM. hit rate 70% among 4,300;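 active = inhibition above a per-plate cutoff, the mean inhibition of sample wells plus 3 SD, cut at about 35% in these data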;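 note: loss of TO-PRO-1 fluorescence as compound displaces dye from 1x1 AA loop RNA; 0% = DMSO only wells and 100% = 100 µM mitoxantrone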
dCAG dye counter: disrupts DNA CAG TO-PRO-1 complex, flagging rCAG hits. shares compounds with rCAG RNA binder. hit rate 94% among 4,300. d(CAG) DNA oligo TO-PRO-1 dye displacement, fluorescence. inhibition, % at 3 µM;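 active = inhibition above its plate's cutoff, the mean test-well inhibition plus 3 SD, cut at about 4.8% in these data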;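 note: 0% = DNA dye mix with DMSO and 100% = 100 µM mitoxantrone; hits displace the dye from DNA and so lower well fluorescence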
* = called active by the depositor. Shown are actives, neighbours in structure and some others; about 2.8% of the full set was active somewhere.

Screening CC(C)c1[nH]nc2c1C(Cc1ccccc1)C(C#N)=C(N)O2 (stereo not drawn) returned sPLA2-III inh -7, bovine MsrA act -8, rCAG RNA binder 1 and MsrA inhibitor -1.
`Cc1cccc(C(=O)N/N=C/c2ccc[nH]2)c1` gave sPLA2-III inh -3, bovine MsrA act -7, rCAG RNA binder -1 and MsrA inhibitor 4.
`CCCCOC(=O)/C(=C/C=C/c1ccccc1)NC(=O)c1ccccc1` gave sPLA2-III inh -7, bovine MsrA act -15, rCAG RNA binder 0 and MsrA inhibitor 3.
Screening CCN(CC(=O)Nc1c(F)cccc1F)C(=O)c1ccc(N2CCCC2=O)cc1 returned sPLA2-III inh 6, bovine MsrA act -2, rCAG RNA binder -3 and MsrA inhibitor 0.
Screening N#C/C(=N\Nc1ccc(Cl)c(Cl)c1)C(=O)C1CC1 returned sPLA2-III inh -9, bovine MsrA act -8, rCAG RNA binder 52*, MsrA inhibitor 0, rCAG binder conf 55* and dCAG dye counter 17*.
CC(=O)NC(CCS(C)(=O)=O)C(=O)Nc1c(F)cccc1F (stereo not drawn) was read as sPLA2-III inh 0, bovine MsrA act -12, rCAG RNA binder -1 and MsrA inhibitor 0.
Screening O=C(NCc1ccccc1)c1ccc2nc(-c3ccco3)c(-c3ccco3)nc2c1 returned sPLA2-III inh 6, bovine MsrA act -2, rCAG RNA binder 56*, MsrA inhibitor 0, rCAG binder conf 56* and dCAG dye counter 26*.
Screening CCc1ccc(Nc2nnc(SCC(=O)Nc3ccc(C(=O)O)cc3)s2)cc1 returned sPLA2-III inh -6, bovine MsrA act -3, rCAG RNA binder 36*, MsrA inhibitor 0, rCAG binder conf 22 and dCAG dye counter 5.0*.
`CC(C)C(=O)NC(=S)/C=C1/N(C)c2ccccc2C1(C)C` gave sPLA2-III inh -4, bovine MsrA act -3, rCAG RNA binder -5 and MsrA inhibitor -1.
Screening CCN(CC)CCCCCCCCOC(=O)c1cc(OC)c(OC)c(OC)c1 returned sPLA2-III inh -7, bovine MsrA act 1, rCAG RNA binder 5 and MsrA inhibitor -1.
For CCCNC(=O)C1(C)CCCN(Cc2csc3ccccc23)C1 (stereo not drawn) the results were sPLA2-III inh -3, bovine MsrA act 0, rCAG RNA binder -1 and MsrA inhibitor -1.
Screening CNC(=S)Nc1ccc([N+](=O)[O-])cc1C returned sPLA2-III inh 3, bovine MsrA act -3, rCAG RNA binder 3 and MsrA inhibitor 1.
For O=C(COC(=O)/C=C/c1cccs1)Nc1cccc(S(=O)(=O)N2CCOCC2)c1 the results were sPLA2-III inh -11, bovine MsrA act -2, rCAG RNA binder 3 and MsrA inhibitor 0.
For C=CCn1c(SCc2c(C)noc2C)nc2sc3c(c2c1=O)CCCC3 the results were sPLA2-III inh -3, bovine MsrA act -2, rCAG RNA binder 20 and MsrA inhibitor 0.
Screening Cc1ccc(-c2n[nH]c(=O)c3ccccc23)cc1S(=O)(=O)Nc1ccccc1 returned sPLA2-III inh -15, bovine MsrA act -2, rCAG RNA binder 10 and MsrA inhibitor 3.
Oc1ccc(Cl)cc1N=Cc1sc2ccccc2c1Cl was read as sPLA2-III inh 4, bovine MsrA act -3, rCAG RNA binder -3 and MsrA inhibitor -1.
Screening Cc1csc(NC(=O)CSCC(=O)O)c1-c1nc2ccccc2s1 returned sPLA2-III inh -17, bovine MsrA act -5, rCAG RNA binder 44*, MsrA inhibitor 1, rCAG binder conf 57* and dCAG dye counter 19*.
`COc1cc(/C=C2\SC(=S)N(C(C(=O)O)c3ccccc3)C2=O)ccc1O` (stereo not drawn) gave sPLA2-III inh -12, bovine MsrA act -3, rCAG RNA binder 43*, MsrA inhibitor 1, rCAG binder conf 33 and dCAG dye counter 8.5*.
CC1CCN(C(=O)Cn2cc([N+](=O)[O-])ccc2=O)c2ccccc2S1 (stereo not drawn) was read as sPLA2-III inh 3, bovine MsrA act -11, rCAG RNA binder 3 and MsrA inhibitor 1.
Screening CC(C)C(N)c1csc(NC(=O)Nc2ccc(OC(F)(F)F)cc2)n1 (stereo not drawn) returned sPLA2-III inh 4, bovine MsrA act -4, rCAG RNA binder 40*, MsrA inhibitor -1, rCAG binder conf 26 and dCAG dye counter 2.
`Cc1cccc2cc(/C=N/Nc3ccc(C(=O)O)cc3)c(Cl)nc12` gave sPLA2-III inh -2, bovine MsrA act -3, rCAG RNA binder 47*, MsrA inhibitor 3, rCAG binder conf 43* and dCAG dye counter 11*.
For COc1ccc(-c2ccc(C(=O)Nc3ccc(C(C)C)cc3)c3occc23)c(C)c1 the results were sPLA2-III inh -7, bovine MsrA act -2, rCAG RNA binder 6 and MsrA inhibitor 1.
Screening COc1ccc(CNC(=O)NC2CCCCC2)cc1 returned sPLA2-III inh -1, bovine MsrA act -2, rCAG RNA binder -2 and MsrA inhibitor 0.
O=C(Nc1scc(-c2ccccc2)c1C(=O)O)c1ccc(F)cc1 was read as sPLA2-III inh -8, bovine MsrA act -1, rCAG RNA binder 36*, MsrA inhibitor 2, rCAG binder conf 23 and dCAG dye counter 5.0*.
Screening O=C(NC(=S)Nc1ccc(S(=O)(=O)Nc2nccs2)cc1)c1ccc(F)c(F)c1 returned sPLA2-III inh -27, bovine MsrA act -4, rCAG RNA binder 63*, MsrA inhibitor 2, rCAG binder conf 40* and dCAG dye counter 12*.
COc1ccccc1NS(=O)(=O)c1cccc(-n2c(O)c(C=Nc3ccccc3C(=O)O)c3ccccc3c2=O)c1 was read as sPLA2-III inh -39, bovine MsrA act -2, rCAG RNA binder 91*, MsrA inhibitor 1, rCAG binder conf 91* and dCAG dye counter 73*.
For CC(=O)CSc1nsc(SCC(C)=O)c1C#N the results were sPLA2-III inh -2, bovine MsrA act -7, rCAG RNA binder 35*, MsrA inhibitor 1, rCAG binder conf 38* and dCAG dye counter 18*.
COc1ccc(CNC(=O)CCS(=O)(=O)c2ccc(Br)cc2)cc1 was read as sPLA2-III inh 2, bovine MsrA act 0, rCAG RNA binder -1 and MsrA inhibitor 0.
`COc1ccc(-c2nc(=S)[nH][nH]2)cc1` gave sPLA2-III inh 3, bovine MsrA act 4, rCAG RNA binder 1 and MsrA inhibitor -1.
Nc1ccccc1-c1nc2ccccc2[nH]c1=O was read as sPLA2-III inh 3, bovine MsrA act -2, rCAG RNA binder 0 and MsrA inhibitor 1.
`Cc1cc(C)n(-c2ccccc2C#N)n1` gave sPLA2-III inh 9, bovine MsrA act -2, rCAG RNA binder -5 and MsrA inhibitor 1.
